Only some compounds are listed: those with a hit (about 5.9% of all), similar ones and a draw of the others.
TGFb SMAD3 inh: TGF-b pathway inhibition; actives 1.2% (n = 410,000); Potency, µM (highest dose often 46.1 µM), usual class: inhibitors; AID 588855; HepG2 CAGA-GFP TGF-b/SMAD3 reporter, GFP fluorescence, 18 h; TGF-beta stimulated, 500 pg/mL final; note: nearly all actives have a fitted effect of over 65% in size
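Cell-based qHTS in HEPG2 carrying a CAGA-GFP Smad reporter; compounds added before 500 pg/mL final TGF-beta, 18 h incubation at 37 degrees C, GFP fluorescence quantified per cell by imaging cytometry.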
S2 tox: cell viability loss in ATXN counter-screen; actives 0.49% (n = 400,000); AID 651635; S2 cells (HEK-293 line with an ATXN2-luciferase reporter) viability, CellTiter-Fluor protease fluorescence, 24 h; Potency, µM (series often up to 56.7 µM), hits mostly cytotoxic; note: nearly all actives have a fitted effect of over 40% in size
ATXN2 expr inh: inhibitors of ATXN2 expression; AID 1745845; HEK-293 ATXN2-luciferase reporter, luminescence, 24 h; Potency, µM (highest dose often 57 µM), usual class: inhibitors; actives 0.72% (n = 360,000); note: nearly all actives have a fitted effect of over 55% in size
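ATXN2-luciferase reporter cells (luciferase flanked by upstream and downstream ATXN2 gene portions) were treated 24 h at 37 °C with compounds at up to 57 uM. SteadyGlo luminescence gave expression; GF-AFC fluorescence gave viability.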
KB-V1 cytotox: KB-V1 MDR subline cytotoxicity; KB-V1 MDR cells viability, CellTiter-Glo, 72 h; actives 3.4% (n = 400,000); Potency, µM (titrated, usually from 46.1 µM), most hits filed as cytotoxic; note: nearly all actives have a fitted effect of over 60% in size
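KB-V1, DMEM (no phenol red) + 10% FBS; cpd pin-transferred, titration series; 72 h, 37 degrees C; CellTiter-Glo, luminescence. Data normalized, curve-fit.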
HepG2 tox: counter-screen for TGF-b inhibitors: cytotoxicity in HepG2 cells; HepG2 CAGA-GFP viability, ATP luminescence, 18 h; Potency, µM (titrated, usually from 46.1 µM), most hits filed as cytotoxic; actives 0.76% (n = 410,000)
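HepG2 CAGA-GFP cells (1000/well, DMEM with 1% FBS) received compound, then TGF-beta at 500 pg/mL final, and were incubated 18 hours at 37 degrees C. Viability was read by CellTiter-Glo luminescence. Media-only wells were set as complete cell-killing and DMSO as no toxicity.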
KB-3-1 tox: kills parental KB-3-1 adenocarcinoma cells; AID 1347075; actives 1.4% (n = 400,000); KB-3-1 viability, CellTiter-Glo ATP luminescence, 72 h; Potency, µM (highest dose often 46.1 µM), usual class: cytotoxic; note: nearly all actives have a fitted effect of over 60% in size
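Cytotoxicity measured as CellTiter-Glo luminescence after 72 h at 37 C. Compound titrations were pinned onto drug-naive KB-3-1 parental adenocarcinoma cells grown in DMEM with 10% FBS, and normalized data fitted to concentration-response curves.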
Hits are given with their value; n = inactive; u = inconclusive; x = no result shown; ! = not active in a repeat; [ ] = dose if it differs, or a comment. Calls come from the whole dose curve; as a rule, active = well fitted curve in the direction sought with a large enough effect; inconclusive = small, poorly fitted or top-dose-only effect, or another doubt; inactive = no such curve, though single readings can be large; an effect the other way counts as inactive or inconclusive.

SMILES | TGFb SMAD3 inh | S2 tox | ATXN2 expr inh | KB-V1 cytotox | HepG2 tox | KB-3-1 tox
CCOc1ccc(N(CC)C(=O)CSc2n[nH]c(-c3ccccc3)n2)cc1 | n | x | x | u | n | n
Cc1ccc2[nH]c(-c3cccc(F)c3)cc(=O)c2c1 | u | n | n | n | n | 0.411µM
O=C(CNCc1ccccc1)Nc1ccc(Oc2ccccc2)cc1 | n | n | n[11.3 µM] | n | n | 5.17µM
N#Cc1nc(Cc2cccc3ccccc23)oc1NCC1CCCO1 (stereo not given) | n | n | n | 16µM | n | n
O=C(Nc1ccc(N2CCN(C(=O)c3ccco3)CC2)c(Cl)c1)c1c(F)c(F)c(F)c(F)c1F | u | u | 28.2µM | n | n | u
CCn1c(CNc2ccc(OC)cc2)nnc1SCC(=O)N1CCCc2ccccc21 | n | n | u | n | n | n
CCOc1ccc(C(=O)C(CN2CCOCC2)c2ccccc2)cc1 (stereo not given) | u | x | 28µM | u | n | u
CC(=O)n1cc(/C=N/NC(=O)c2ccccc2O)c2ccccc21 | n | n | n | n | n | n
COc1ccc(N(CC(=O)Nc2ccccc2SC)S(C)(=O)=O)cc1OC | n | x | x | n | n | n
OCC1OC(n2cnc3c(=S)nc[nH]c32)C(O)C1O (stereo not given) | 10µM! | x | x | u | n | 0.58µM
Cc1cccc(N2CCN(C(=O)C3CCN(C(=O)c4cc5sccc5n4C)CC3)CC2)c1C | 11µM | x | x | n | n | n
Cc1ccccc1-n1c(SCC(=O)c2c(N)n(C)c(=O)n(C)c2=O)nnc1-c1cccnc1 | n | n | n | n | n | n
CCN(CC)C(=O)Cn1c(C)c(/C=C/c2cc[n+](C)cc2)c2ccccc21 | n | n | n | n | n | n
CN(C)c1ccc(-c2noc(C3CCN(C(=O)Nc4ccc(Cl)cc4)CC3)n2)cc1 | n | n | n | u | n | n
O=C(CSc1nc(-c2ccccc2)c(-c2ccccc2)[nH]1)NCc1ccco1 | u | n | n | 10µM | n | u
CC(=O)Nc1cccc(-c2ccnc3c2CC(C)(C(=O)Nc2cccc(C(C)=O)c2)O3)c1 (stereo not given) | n | u | n | n | n | u
COc1ccc(OC)c(NC(=O)c2cnc(Nc3ccccc3OC)c3ccccc23)c1 | n | n | n | 6.5µM | n | 7.3µM
COc1ccc(N2CCN(C(=O)c3cc(-c4ccc(F)cc4)[nH]c3C)CC2)cc1 | u | n | n | n | n | n
COc1ccc(-c2ccc3ncnc(N(C)Cc4csc(C)n4)c3c2)cc1OC | x | x | x | n | x | u
CCc1nc2ccc(C(=O)NCc3ccc(SC)cc3)cc2nc1CC | n | x | x | n | n | n
CCOc1ccc2ncc3c(-c4ccccc4)nn(CC(=O)Nc4cccc(F)c4)c3c2c1 | n | n | n | n | n | n
COc1cc(-c2cccc(Cl)c2)cc2c1OCCN(C(=O)CCn1ccc(C)n1)C2 | x | n | x | x | x | x
CC(C)CCOc1cccc(OCC(=O)Nc2ccncc2)c1 | n | n | n | 2.9µM | n | u
OCCc1ccc(NCCc2cccs2)cc1 | n | n | n | n | n | n
CCOC(=O)c1sc(=S)n(Cc2ccccc2)c1C | n | u | n | n | n | n
SMILES | TGFb SMAD3 inh | S2 tox | ATXN2 expr inh | KB-V1 cytotox | HepG2 tox | KB-3-1 tox
Cc1c(CCCl)c(Cl)n2c(nc3ccccc32)c1C#N | u | u | u | 1.6µM | n | 2.1µM
C=C1C(=O)C23C(O)C1CCC2C12CCCC(C)(COC(C)=O)C1C(O)C3(O)OC2 (stereo not given) | 2µM | 7.08µM | u | u | 3.16µM | 13µM
Cc1nnc2sc(-c3csc4c3CCCC4)nn12 | n | n | n | 7.3µM | n | 8.2µM
Cc1cc(O)c(-c2cc(O)c(C)cc2O)cc1O | u | u | x | n | 22µM | n
Cc1ccc(C2=NN(C(=O)CCl)C(c3cccs3)C2)o1 (stereo not given) | 8.91µM | x | 7.52µM | u | 8.91µM | u
CCCCOc1ccc(C(=O)Nc2cc(-c3cn4cccnc4n3)ccc2OC)cc1 | n | x | x | x | n | x
Cc1cccc(C)c1NC(=S)N=Nc1c(O)n(C)c2ccc(S(=O)(=O)N3CCOCC3)cc12 | n | n | u | 3.66µM | n | u
